Hits are enriched below; roughly 0.54% of the tested compounds scored in any of these assays.
pAkt inh: inhibitors of Akt phosphorylation; Neuro2A IGF-stimulated pAkt S473 HTRF, 20 min; active compounds read low; activity change, % for hits at 50 µM; 360,000 compounds, 0.32% hits; AID 651550; in the data active means activity change below about -80%; inconclusive means mostly about -51% to -80%; further: on the % scale 0 is the no-effect control and ±100 the full control effect
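Single-point screen (50 µM final compound) in Neuro2A cells stimulated 20 min with 6 nM IGF at 37 deg C. After lysis, Ser473-phosphorylated Akt read by HTRF (ex 330 nm, em 615/665 nm) as the 665/615 ratio.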
Menin-MLL TR inh: menin-MLL binding inhibition, Texas Red mutant peptide. Menin + Texas Red MLL mutant peptide, fluorescence polarization. Potency, µM (series often up to 61.6 µM), inactives show at the top dose FP activity change, negative = inhibition, hits mostly inhibitors. 270,000 compounds, 0.23% hits. AID 1768; active means well fitted inhibition curve with a large enough effect in the polarisation, with a control signal flat, not every such curve was filed as active; inconclusive means small, poorly fitted or top-dose-only effect, or effect the other way, or a change in a side signal; inactive means no such curve, though single readings can be large or run the other way; the % refers to the polarisation; further: potency means the concentration at half of the fitted maximal effect; % of control where 0% means no effect
Target sequence (O00255 whole entry, looked up): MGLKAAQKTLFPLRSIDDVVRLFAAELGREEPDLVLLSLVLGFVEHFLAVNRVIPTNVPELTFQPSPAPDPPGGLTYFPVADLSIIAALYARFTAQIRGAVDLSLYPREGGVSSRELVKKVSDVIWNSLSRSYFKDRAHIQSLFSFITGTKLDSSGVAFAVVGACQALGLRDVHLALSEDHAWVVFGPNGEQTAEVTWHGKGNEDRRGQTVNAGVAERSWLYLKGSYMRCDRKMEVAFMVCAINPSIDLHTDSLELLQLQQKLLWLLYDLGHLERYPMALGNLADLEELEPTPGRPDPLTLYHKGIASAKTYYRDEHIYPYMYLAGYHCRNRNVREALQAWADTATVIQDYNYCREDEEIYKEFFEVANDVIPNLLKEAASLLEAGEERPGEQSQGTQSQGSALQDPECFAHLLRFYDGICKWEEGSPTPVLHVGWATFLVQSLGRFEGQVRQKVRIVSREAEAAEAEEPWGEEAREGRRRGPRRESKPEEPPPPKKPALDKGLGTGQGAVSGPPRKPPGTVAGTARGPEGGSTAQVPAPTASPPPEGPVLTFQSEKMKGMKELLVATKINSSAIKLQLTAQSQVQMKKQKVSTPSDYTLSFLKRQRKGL
IDH1 R132H inh: human IDH1 R132H inhibition; IDH1-R132H enzyme, NADPH consumption, diaphorase/resazurin fluorescence; 390,000 compounds, 0.093% hits; O75874; AID 602179; Potency, µM (series often up to 76.6 µM), for inactives: at the top dose activity change, negative = inhibition, actives largely listed as inhibitors; active means well fitted inhibition curve with a large enough effect; inconclusive means small, poorly fitted or top-dose-only effect; inactive means no such curve, though single readings can be large or run the other way; further: potency means the concentration at half of the fitted maximal effect; on the % scale 0 is the no-effect control and ±100 the full control effect; nearly all actives have a fitted effect of over 65% in size
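IDH1-R132H (0.5 ug/mL) preincubated 30 min with compound, then NADPH (0.016 mM) and alpha-KG (2 mM) added; 80 min at RT, pH 7.5. Remaining NADPH coupled via diaphorase/resazurin to fluorescence (540/590 nm); concentration-response curves normalized to no-enzyme control.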
CXXC DNA block: MLL CXXC-DNA interaction inhibition. MLL-CXXC / FITC-HOXA9 DNA fluorescence polarization. Potency, µM (series often up to 115 µM), inactives show top-dose activity change, negative = inhibition, hits mostly inhibitors. Q03164. AID 2662. 290,000 compounds, 0.037% hits; active means well fitted inhibition curve with a large enough effect in the polarisation, with a control signal flat, not every such curve was filed as active; inconclusive means small, poorly fitted or top-dose-only effect, or effect the other way, or a change in a side signal; inactive means no such curve, though single readings can be large or run the other way; the % refers to the polarisation; further: potency means the concentration at half of the fitted maximal effect
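Steps: dispense CXXC domain solution (7 uM) → pin compounds or unlabeled HOX-A9 DNA control → 5 min ambient → add FLSN-HOX-A9 solution (50 nM) → spin → 30 min ambient → fluorescence polarization. Tris pH 7.5/NaCl/DTT/BSA buffer.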
Menin-MLL FL inh: inhibitors of human menin-MLL interaction, wild-type MLL peptide; 290,000 tested, under 10 active; FP activity change, % at 61.4 µM; AID 1766; Fluorescence polarization, fluorescein-MLL peptide displacement from menin; active means well fitted curve in the direction sought with a large enough effect in the polarisation, not every such curve was filed as active; inconclusive means small, poorly fitted or top-dose-only effect, or effect the other way, or a change in a side signal; inactive means no such curve, though single readings can be large or run the other way; the % refers to the polarisation; further: % of control where 0% means no effect
LDHA inh: blocks human lactate dehydrogenase A; P00338; activity change, % (values are at about 110 or 230 µM); purified LDHA, NADH/diaphorase-resazurin fluorescence; active compounds read low; 480,000 compounds, 0.15% hits; AID 1347041; in the data active means activity change below about -30%; inconclusive means mostly about -25% to -30%;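 further: plate controls were DMSO wells for no effect and wells without enzyme for full effect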
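Human LDH5 (2 nM) was incubated with 0.06 mM NADH and 0.2 mM pyruvate for 5 min at room temperature in Tris pH 7.4. Remaining NADH was coupled through diaphorase/resazurin, and resorufin fluorescence was read at 0 and 20 min.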
* = called active by the depositor; i = inactive; u = inconclusive; x = no result given; ! = not active in a repeat; [ ] = remark or other dose.

SMILES | pAkt inh | Menin-MLL TR inh | IDH1 R132H inh | CXXC DNA block | Menin-MLL FL inh | LDHA inh
COCc1ccc(CNC(=O)/C=C/c2ccccc2)cc1 | x | x | x | x | x | -5
Cc1cc(C)c2nc(SCC(=O)NC(N)=O)cc(C)c2c1 | x | x | x | x | x | -34*
Cc1ccc(N/C=C(\C2OC(=O)c3ccccc32)[N+](=O)[O-])c(C)c1 (configuration not stated) | i | -5% | 8% | -1% | -17 | -8
COC(=O)CCC(NC(=O)c1cc(C)oc1C)C(=O)OC (configuration not stated) | -105%* | -11% | 1% | 4% | 8 | 2
O=C(/C=C/c1c(Cl)cccc1Cl)NC(C1CC1)C1CC1 | x | x | x | x | x | 1
CCOc1cccc2cc(-c3nc(-c4ccccc4F)no3)c(=O)oc12 | x | x | x | x | x | -35*
C[n+]1cnn2c1SCC1(COC1)C2 | x | -15% | -6% | -2% | 6 | -58*
O=C(NCc1ccccc1)c1nn(Cc2ccccc2)c(=O)c2ccccc12 | x | x | x | x | x | -17
N#Cc1c(SCC(N)=O)nc(-c2ccccc2)c2c1CCCC2 | -111%* | -7% | -2% | 1% | -1 | -2
COC(=O)c1cc(S(=O)(=O)N2CCOCC2)ccc1Sc1ccccc1N | -99%* | -23% | 2% | -11% | 0 | 5
COc1[nH]c(/N=C/c2ccccc2)c(C#N)c1C#N | i | 11µM* | 0% | 8% | u | -10
CC(C)n1cc(/C=C2/SC(=O)N(CC(=O)Nc3ccc4c(c3)OCO4)C2=O)c2ccccc21 | x | 7.9µM* | 2% | 14% | 2 | -4
CCOC(=O)C1=C(C)NC2=C(C(=O)C(C(=O)OCC)C(c3ccc(OC)cc3)C2)C1c1ccccn1 (configuration not stated) | -108%* | 14% | 0% | 24% | 7 | -12
Cc1ccc(NC(=O)C(=O)NCCN2CCN(S(=O)(=O)c3ccc4ccccc4c3)CC2)cc1 | x | x | x | x | x | -2
COc1ccc(C2=C(Nc3ccc(F)cc3)c3ccccc3C2=O)cc1 | -137%* | u | 2% | 15% | 1 | -8
O=c1[nH]c2cc3c(cc2cc1CN(CC1CCCO1)S(=O)(=O)c1ccc(Cl)cc1)OCCO3 (configuration not stated) | x | 1% | -1% | 35% | 4 | -6
NNc1ccc(F)cc1F | x | x | x | x | x | 5
O/N=C1\CCCc2ccc(Cl)cc21 | i | 3% | -6% | 9% | -1 | 3
O=C(O)CCCC(=O)Nc1nc(-c2ccccc2)cs1 | i | 3% | -9% | 0% | -1 | -2
COc1cc(/C=N/NS(=O)(=O)c2ccc(C)c([N+](=O)[O-])c2)cc([N+](=O)[O-])c1O | i | 25µM* | -10% | 8% | -8 | 1
CCn1c(CSc2nnc(-c3ccncc3)n2C)nc2cc(C(=O)O)ccc21 | i | x | 6% | -25% | -16 | 7
CC(C)NC(=O)NC(=O)C(C)N(C)Cc1ccccc1 (configuration not stated) | x | x | x | x | x | 7
CCn1c(=N)c(S(=O)(=O)c2ccccc2)cc2c(=O)n3ccccc3nc21 | i | 1% | 0% | -5% | 23 | -13
CCOc1ccc(N2CC(C(=O)NCCc3ccc(OC)c(OC)c3)CC2=O)cc1 (configuration not stated) | -107%* | 12% | 10% | -5% | -2 | 1
Cc1cc(C)c(C#N)c(SCCS(=O)(=O)c2ccc(Cl)cc2)n1 | i | x | 3% | -17% | 2 | -8
SMILES | pAkt inh | Menin-MLL TR inh | IDH1 R132H inh | CXXC DNA block | Menin-MLL FL inh | LDHA inh
CC1=NN(c2ccccc2)C(=O)/C1=C\C=C1/N(C)c2ccccc2C1(C)C | i | 3% | 6% | 42% | u | -12
Cc1cc2oc(=O)cc(CN(C)CCOc3ccc(F)cc3)c2cc1Cl | x | x | x | x | x | 7
N#CCOc1nc(N2CCOCC2)nc(N2CCOCC2)n1 | i | 13% | 5% | 3% | -2 | -31*!
CCC(=O)N1CCc2cc(Br)cc(S(=O)(=O)NCCN3CCCC3)c21 | i | 2% | -7% | 2% | 0 | -6
CC(C)COc1ccc(C(=O)Nc2nonc2-c2ccc(OC(C)C)cc2)cc1 | x | x | x | x | x | -30*
Cc1ccc(S(=O)(=O)/N=C2/NC(=O)/C(=C/c3cc([N+](=O)[O-])ccc3O)S2)cc1 | i | x | -8% | u | x | -51*

Source: PubChem BioAssay
